Source: PubChem BioAssay AID1043 (National Center for Advancing Translational Sciences (NCATS), 2008)
Results filed as inconclusive are left out. Calls of active or inactive are those of the source. The call rests on the fitted dose curve.

Assay: H358 Cell Viability Secondary Assay for qHTS Assay for Epigenetic Modulators
Details: H358 NSCLC viability, MTS absorbance, 4 days
Description: NIH Molecular Libraries Screening Centers Network [MLSCN] NIH Chemical Genomics Center [NCGC] MLSCN Grant: 1 X01 MH079860-01 Assay Provider: Elisabeth D. Martinez, University of Texas SW Medical Center NCGC Assay Overview: This secondary assay characterizes selected actives identified in the qHTS of the Locus Derepression (LDR) assay (PubChem AID 597). The LDR assay detects the derepression of a GFP reporter that is stably integrated in a region of the genome of murine c127i mammary cells that is presumably silenced. Compounds that cause derepression of the locus to express GFP are identified by enumerating GFP positive cells using a laser-scanning microplate cytometer. Selected LDR actives were assayed for killing of H358 non-small cell lung carcinoma (NSCLC) cells. Certain epigenetic drugs, like histone deacetylase inhibitors, can block cancer cell growth. H358 cell viability was measured using Cell Titer 96 AQueous One (Promega), an assay which detects the ability of metabolically active cells to reduce a tetrazolium salt substrate (MTS), into a soluble formazan product that can be measured by colorimetry.
NCGC Assay Protocol Summary Viability assays: H358 cells were plated in 96-well flat bottom tissue culture dishes (Corning) and grown overnight at 37 C and 5% CO2, then treated with increasing concentrations of compounds, incubated for four days, and assayed for viability using the Cell Titer 96 AQueous One kit (Promega) according to the manufacturer's protocol. Absorbance at 490 nm and 650 nm (reference) was measured by a Spectra Max (Molecular Devices). Data were normalized to the untreated control (100% viability). Each cell line was tested in one or two independent assays, each containing 4 or 8 replicates. For further details, see R.L. Johnson, W. Huang, A. Jadhav, C.P. Austin, J. Inglese, E.D. Martinez, A Quantitative High-Throughput Screen Identifies Potential Epigenetic Modulators of Gene Expression, Analytical Biochemistry (2007), doi: 10.1016/j.ab.2007.12.028

Compound	Potency	outcome
O=Nc1ccc(O)c2ncccc12	3000 nM (active)	–
CC(C)C(=O)NC(c1ccco1)c1cc([N+](=O)[O-])c2cccnc2c1O (centres undefined)	6000 nM (active)	–
CN1CCN(Cc2cc(Cl)c3cccnc3c2O)CC1	2000 nM (active)	–
CN1C(=S)SC(c2ccccc2)N(C)C1c1ccccc1 (centres undefined)	–	inactive
CC(C)C(=O)NC(c1ccc(N(C)C)cc1)c1ccc2cccnc2c1O (centres undefined)	200 nM (active)	–
O=C(CSc1cccc2cccnc12)NCc1ccccc1	–	inactive
CC(C)C(=O)NC(c1ccco1)c1ccc2cccnc2c1O (centres undefined)	500 nM (active)	–
COc1ccc(C(NC(=O)C(C)C)c2ccc3cccnc3c2O)cc1 (centres undefined)	200 nM (active)	–
CC(/C=C/C(=O)NO)=C\[C@@H](C)C(=O)c1ccc(N(C)C)cc1	40 nM (active)	–
